According to PubChem BioAssay AID894 (National Center for Advancing Translational Sciences (NCATS), 2007):
Several values for one entry are separate records, joined by “and”; a condition that tells them apart may be missing. Equal entries are not always repeated. The campaign covered roughly 150,000 compounds. About 6,500 (4.3%) were called active. Inconclusive results (about 12%) are left out. Shown is part of a subset that was picked to be rich in actives. Values without a mark were called inactive. Calls follow the shape of the dose curve; as a rule, active = well fitted inhibition curve with a large enough effect (not every such curve was filed as active); inconclusive = small, poorly fitted or top-dose-only effect, or another doubt; inactive = no such curve, though single readings can be large or run the other way.

These compounds were tested against 15-hydroxyprostaglandin dehydrogenase [NAD(+)] (Homo sapiens) (UniProt P15428) (assay: qHTS Assay for Inhibitors of HPGD (15-Hydroxyprostaglandin Dehydrogenase)). Conditions: purified HPGD, NADH fluorescence kinetic, PGE2 substrate; activity change, negative = inhibition: hits give low values.
15-hydroxyprostaglandin dehydrogenase [NAD(+)] (Homo sapiens), sequence (P15428 whole entry, looked up): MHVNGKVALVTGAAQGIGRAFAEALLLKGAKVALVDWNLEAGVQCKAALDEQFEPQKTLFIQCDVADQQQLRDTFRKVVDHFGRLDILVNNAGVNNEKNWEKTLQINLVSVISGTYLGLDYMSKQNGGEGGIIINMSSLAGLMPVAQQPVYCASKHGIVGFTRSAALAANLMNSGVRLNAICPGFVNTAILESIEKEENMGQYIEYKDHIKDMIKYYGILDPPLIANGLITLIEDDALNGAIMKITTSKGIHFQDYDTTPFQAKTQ
Source text: Human 15-Hydroxyprostaglandin dehydrogenase (HPGD) catalyzes the inactivation of prostaglandin E2, and plays a major role in cancer biology by antagonizing the oncogenic potential of cyclooxygenase type 2 (COX2). Assays are available, based on absorbance/fluorescence increase of NADH with the substrate 15-OH prostaglandin E2. References 1. Myung SJ, Rerko RM, Yan M, Platzer P, Guda K, Dotson A, Lawrence E, Dannenberg AJ, Lovgren AK, Luo G, Pretlow TP, Newman RA, Willis J, Dawson D, Markowitz SD. 15-Hydroxyprostaglandin dehydrogenase is an in vivo suppressor of colon tumorigenesis. […] 2. Yan M, Rerko RM, Platzer P, Dawson D, Willis J, Tong M, Lawrence E, Lutterbaugh J, Lu S, Willson JK, Luo G, Hensold J, Tai HH, Wilson K, Markowitz SD. 15-Hydroxyprostaglandin dehydrogenase, a COX-2 oncogene antagonist, is a TGF-beta-induced suppressor of human gastrointestinal cancers. Proc Natl Acad Sci U S A. 2004 Dec 14;101(50):17468-73. 3. Yang L, Amann JM, Kikuchi T, Porta R, Guix M, Gonzalez A, Park KH, Billheimer D, Arteaga CL, Tai HH, Dubois R, Carbone DP, Johnson DH. Inhibition of Epidermal Growth Factor Receptor Signaling Elevates 15-Hydroxyprostaglandin Dehydrogenase in Non-Small-Cell Lung Cancer. Cancer Res. 2007 Jun 15;67(12):5587-5593. Inhibition of HPGD activity was screened by utilizing prostaglandin as an electron donor and NAD+ as an electron acceptor/cofactor. An increase in the fluorescence intensity due to conversion of NAD+ to NADH was used to measure the enzyme activity. NIH Chemical Genomics Center [NCGC] Structural Genomics Consortium [SGC]
Buffer: 50 mM Tris-HCl, 0.01% Tween 20, pH 8. Enzyme Buffer: 50 mM Tris-HCl, 0.5 mM NAD+ and 0.01% Tween 20, pH 8. Reagents/Controls: Buffer in columns 3 and 4 as negative control (no enzyme). Substrate/cofactor solution: 1 mM NAD+ and 30 uM prostaglandin (Sigma, prostaglandin E2, # P5640) final concentrations dispensed throughout the plate. Enzyme: 20 nM HPGD final concentration in columns 1, 2, 5-48. Column 1 and 2 is neutral (100% activity). A titration of control inhibitor GW5074 (G6416 Sigma-Aldrich, St. Louis, MO) top concentration 10 mM in DMSO, then 1:2 dilution for a total of 16 concentrations in duplicate) was pin-transferred into column 2. Assay Steps: Three uL of enzyme were dispensed to 1536-well Greiner black solid bottom plates. Compounds and control inhibitor (23 nL) were transferred via Kalypsys PinTool. The plates were incubated for 15 min at room temperature, and then 1 uL of substrate/cofactor solution was added to start the reaction. The plates were immediately transferred to and read 5 times every 30 seconds on ViewLux High-throughput CCD imager (Perkin-Elmer) using 360 nm excitation and 450 nm emission fluorescence protocol. The fluorescence intensity difference between the last and the first time points was used to compute reaction progress.
% is scaled to controls: 0 for no effect and ±100 for the full control effect; potency is read from the fitted curve at half-maximal effect.

SMILES	activity change, negative = inhibition	Potency
c1csc(CN2CCCC3(CCNCC3)C2)n1	-0.589%	
Cc1nc2ccccn2c1P(=S)(N1CCCCC1)N1CCCCC1	-26.7%	
COc1cc(C(c2c(O)c3ccccc3oc2=O)c2c(C)n(C)n(-c3ccccc3)c2=O)ccc1O (configuration not stated)	-3.16%	
c1ccc(CCCCN2CCC(c3ccccc3)CC2)cc1	-7.8%	
OC(Cn1c2ccccc2c2ccccc21)C[n+]1ccccc1 (configuration not stated)	-3.99%	
CCC/C(=N\O)c1c[nH]c2ccccc12	-17.4%	
c1csc(CN2CC3(CCNCC3)C2)n1	-15.7%	
CCCCC/C=C\C/C=C\C/C=C\C/C=C\CCCCCC(=O)NCCO	-7.58% and -6.46%	
CN(C)[C@@H]1C(=O)C(C(N)=O)=C(O)[C@@]2(O)C(=O)C3=C(O)c4c(O)cccc4[C@@](C)(O)C3CC12 (some centres not stated)	-24.8%	
NCCc1ccc(S(=O)(=O)F)cc1	-8.88%	
C/C(=C\C=C/[C@@H](C)C(=O)O)[C@H]1CN[C@H](C(=O)O)[C@@H]1CC(=O)O	-11.8%	
Cc1cc(-c2n[nH]c(=S)n2-c2ccc(C)c(C)c2)no1		5.62 µM (active)
N[C@H](Cc1o[nH]c(=O)c1Cl)C(=O)O	0.654%	
Cc1ccc(Cn2c(C)c3cnn(CC(=O)N4CCC5(CC4)OCCO5)c(=O)c3c2C)cc1	-21.8%	
CC(C)CC(C)Nc1ccc(Nc2ccccc2)cc1 (configuration not stated)	-6.53%	
CCN1CCN(C(=O)Cc2coc3cc(C)cc(C)c23)CC1	-14.1%	
Cc1cccc2c3c(ccc12)C1=C(C(=O)C3=O)C(C)CO1 (configuration not stated)		17.8 µM (active)
Cc1cccc(N2C(=O)NC(=O)/C(=C\c3cnn(-c4ccccc4)c3)C2=O)c1		10 µM (active)
C[C@H](Br)C(=O)N[C@H](CO)C(=O)O	-10.5%	
c1ccc(Cc2nn3c(Cn4cnc5ccccc54)nnc3s2)cc1		7.08 µM (active)
CC(C)(C)c1ccc(CN2C(=O)CN=C(c3ccccc3)c3ccccc32)cc1	-17.9%	
O=C(O)C1C2CCC(O2)C1C(=O)O (configuration not stated)	-2.85%	
CNC(=S)N/N=C1\C2CN3CCN(C2)CC1(c1ccccc1)C3	4.55%	
C1CC[C@H]([C@@]23C[C@H](C[C@H]4CCCN[C@H]42)[C@@H]2CCCCN2C3)NC1	-4.36%	

SMILES	activity change, negative = inhibition	Potency
Cc1ccc(N2C(=O)NC(=O)C(CCc3ccncc3)(Cc3cccc(Cl)c3Cl)C2=O)cc1 (configuration not stated)	-5.28%	
O=c1c2ccccc2nc(-c2ccco2)n1-c1ccc(Br)cn1	-7.61%	
Fc1ccc(C(OCCN2CCN(C/C=C\c3ccccc3)CC2)c2ccc(F)cc2)cc1	-13.4%	
N#CC(C#N)=Cc1cc(O)c(O)c([N+](=O)[O-])c1		22.4 µM (active)
O=[N+]([O-])c1ccc(Cl)c(Cl)c1	-4.16%	
CC(=C1C(=O)c2ccccc2C1=O)N1CCN(CCN=Cc2c(O)n(C)c(=O)n(C)c2=O)CC1	-26.9%	
CCCC[N+]1(C)C2CC(OC(=O)C(CO)c3ccccc3)CC1C1OC12 (configuration not stated)	-2.83%	
ClC(Cl)(Cl)c1ccccc1	-5.6% and -7.46%	
c1ccc2c(c1)[I+]c1ccccc1-2	-12.3% and -15.8%	
COC(=O)N(c1ccc(OC)cc1)P1(=S)OCCC(C)O1 (configuration not stated)		4.47 µM (active)
CC(=O)c1ccc(OC(NC(=O)Cc2ccccc2)C(Cl)(Cl)Cl)cc1 (configuration not stated)		12.6 µM (active)
O=C(c1cc(-c2ccncc2)nc2ccccc12)N1CCC2(CC1)OCCO2	-3.06%	
CCCCCCCCCCCCCC(=O)O[C@@H]1[C@@H](C)[C@@]2(O)[C@@H](C=C(CO)C[C@]3(O)C(=O)C(C)=C[C@@H]23)[C@@H]2C(C)(C)[C@]12OC(C)=O	-19%	
Cc1noc(C)c1CSc1nc2cc(S(=O)(=O)N3CCOCC3)ccc2o1		7.94 µM (active)
N#Cc1c(Cl)c(Cl)c(Cl)c(C#N)c1Cl		2.51 µM (active)
COC1=C[C@@H]2[C@@H]3Cc4ccc(OC)c(O)c4[C@]2(CCN3C)CC1=O	-2.46%	
CN(C)C1C(=O)C(C(N)=O)=C(O)[C@@]2(O)C(=O)C3=C(O)c4c(O)cccc4[C@@](C)(O)C3C[C@@H]12 (some centres not stated)	-15.2%	
Clc1cccc(Cl)c1Cl	-10.3%	
Clc1ccccc1	-8.83%	
Cc1nc2nc(C)c(CCC(=O)N3CCC4(CC3)OCCO4)c(C)n2n1	-4.62%	
Cc1cccc([C@H](C)c2cnc[nH]2)c1C	-10.2%	
CCN1C[C@]2(C)CC[C@H](O)[C@@]34[C@@H]5CC6[C@@H](OC)C[C@@](O)([C@@H]5[C@@H]6O)[C@H](C[C@@H]23)[C@H]14	-6.3%	
CCCCCCCCc1[se]c2ccccc2c1Br	1.04%	
